# The list is not random: actives were taken first. Their share in the collection is about 7.5%.
# SMN2 splice enh – increases expression of the SMN2 splice variant; Potency, µM (doses to about 46.1 µM), without a hit: at the highest dose activity change, positive = activation, actives largely listed as activators; AID 1458; 210,000 tested, 2.8% active; HEK293 SMN2-luciferase splicing reporter, luminescence, 30-36 h; note: % of control where 0% means no effect; nearly all actives have a fitted effect of over 55% in size
#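 HEK293 cells carry an SMN2 minigene-luciferase reporter in which exon 7 inclusion puts luciferase in frame. Cells were seeded at 2000 cells/well, attached for 10-12 hours, then exposed to compounds for 30-36 hours at 37C before ONE-Glo luminescence.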
# Rab9 promoter act – Rab9 promoter activation. Huh7 Rab9 promoter-luciferase reporter, luminescence, 24 h. Potency, µM (titrated, usually from 9.22 µM), without a hit: at the highest dose activation, negative = inhibition, usual class: activators. 320,000 tested, 2.8% active. AID 485297; note: % of control where 0% means no effect; nearly all actives have a fitted effect of over 60% in size
#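 Huh7 cells stably carrying a Rab9 promoter-luciferase reporter, 1500 cells per well in OP-MEM I with 10% FBS, treated with compound 24 hours at 37C. Luciferase activity read by luminescence after 10 minutes with Amplite reagent.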
# NPC1 promoter act – activators of NPC1 promoter; Huh7 NPC1 promoter luciferase reporter, 24 h; Potency, µM (series often up to 9.22 µM), for the others: at the top dose activation, hits mostly activators; 320,000 tested, 2.4% active; note: % of control where 0% means no effect; nearly all actives have a fitted effect of over 60% in size
#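 Quantitative HTS used a cell-based reporter: Huh7 cells stably bearing the NPC1 promoter upstream of luciferase were treated with compounds for 24 h, and promoter activation was read as luminescence.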
# FLuc modulator – inhibits or activates purified firefly luciferase, miR-21 counter-screen; P08659; purified FLuc, Km substrates, luminescence inhibition; Potency, µM (series often up to 57.5 µM), for the others: at the highest dose activity change, negative = inhibition, most hits filed as inhibitors; 360,000 tested, 6.9% active; AID 588342;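 note: plate controls were vehicle for no effect and reference inhibitor for full effect; nearly all actives have a fitted effect of over 55% in size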
# Target sequence (P08659 whole entry, looked up): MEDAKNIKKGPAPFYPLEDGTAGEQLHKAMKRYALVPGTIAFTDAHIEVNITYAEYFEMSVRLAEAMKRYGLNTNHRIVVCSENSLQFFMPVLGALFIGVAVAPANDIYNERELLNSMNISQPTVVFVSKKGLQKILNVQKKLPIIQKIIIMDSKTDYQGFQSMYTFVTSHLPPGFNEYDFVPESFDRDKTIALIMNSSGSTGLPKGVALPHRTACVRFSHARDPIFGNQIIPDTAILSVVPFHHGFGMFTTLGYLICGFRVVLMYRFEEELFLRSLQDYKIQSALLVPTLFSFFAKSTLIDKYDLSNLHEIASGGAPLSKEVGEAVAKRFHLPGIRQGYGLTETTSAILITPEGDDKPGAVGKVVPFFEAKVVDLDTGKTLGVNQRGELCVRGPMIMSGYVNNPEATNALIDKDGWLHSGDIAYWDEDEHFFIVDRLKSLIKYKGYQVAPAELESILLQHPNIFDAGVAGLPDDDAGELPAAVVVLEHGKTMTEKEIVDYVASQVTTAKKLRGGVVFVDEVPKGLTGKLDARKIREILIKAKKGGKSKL
#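 Biochemical qHTS of compounds, final roughly 60 µM downward over six points, against 10 nM purified firefly luciferase using Km concentrations of substrates (10 uM D-luciferin, 10 uM ATP) in Tris acetate pH 7.5 buffer; luminescence output.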
# Luc counter – Kinase-Glo luciferase inhibition (counter-screen); Q27757; Kinase-Glo luciferase, ATP luminescence, 8 min; Potency, µM (top dose mostly 38.3 µM), for the others: at the top dose activity change, negative = inhibition, hits mostly inhibitors; 200,000 tested, 0.28% active; note: % is set by controls: 0 for no effect and ±100 for the full control effect; nearly all actives have a fitted effect of over 60% in size
#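 Luminescence was the read-out, taken after 8-minute incubation at ambient temperature. Luciferase turned over luciferin with 10 uM ATP in imidazole pH 7.2 buffer containing KCl, MgCl2, Tween 20 and BSA.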
# ELG1 genotoxic – induces genotoxicity in HEK293T cells with luciferase-tagged ELG1. 330,000 tested, 1.3% active. Potency, µM (doses to about 46 µM), inactives show top-dose activity change, positive = activation, actives largely listed as activators. HEK293T ELG1-luciferase reporter, luminescence, 16 h; note: % of control where 0% means no effect; nearly all actives have a fitted effect of over 60% in size
#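 HEK293T cells expressing luciferase-tagged ELG1 were treated with compound or DMSO for 16 hr at 37°C. Luciferase activity was then read after 30 min with ONE-Glo at room temperature; rising signal flags genetic stress.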
# Starred values were filed as active, the others as inactive; ? = inconclusive; . = no result shown; [ ] = remark or other dose. Calls come from the whole dose curve; as a rule, active = well fitted curve in the direction sought with a large enough effect; inconclusive = small, poorly fitted or top-dose-only effect, or another doubt; inactive = no such curve, though single readings can be large; an effect the other way counts as inactive or inconclusive. Potency is the fitted concentration of half-maximal effect.
SMILES,SMN2 splice enh,Rab9 promoter act,NPC1 promoter act,FLuc modulator,Luc counter,ELG1 genotoxic
C[N+](C)(C)C(C1=CCCC1=O)c1ccccc1 (stereo not given),-1.3%[9.22 µM],.,.,.,-2.6%[7.66 µM],.
CC1=C(c2ccc(C(C)C)cc2)S(=O)(=O)NC1=NCc1ccccc1C,.,.,.,0.0%,.,.
Cc1ccc(C)c(OCCOCCn2c(-c3ccc(Br)cc3)nc3ccccc3c2=O)c1C,6.7%,.,.,1.9%,.,.
O=C(CSc1nc2ccc(Cl)cc2o1)NCc1ccc2c(c1)OCO2,-2.2%,0.7%,14.2%,2.1%,2.1%,-1.0%
Clc1nccnc1N/N=C/c1ccc(Br)cc1,.,2µM*,2µM*,9.53µM*,.,?
O=C(NCc1ccccc1)c1cccc(COc2cc(Cl)ccc2Cl)c1,12.6µM*,3.16µM*,2.51µM*,?,4.5%,?
COc1ccc(CCNC(=O)c2sc3cc(C)ccc3c2Cl)cc1,-23.4%,-2.2%,0.3%,5.5%,7.5%,0.2%
N/C(=N\OC(=O)c1ccccc1)c1ccccn1,.,1µM*,1.78µM*,0.269µM*,1.41µM*,?
COc1ccccc1-c1ccc(NC2CCCC2)nn1,11.2µM*,?,26.4%,13.5µM*,-5.2%,?
CCCCNc1c(-c2ccc(SC(C)CC)cc2)nc2ccccn12 (stereo not given),.,3.55µM*,3.55µM*,1.35µM*,.,-6.7%
O=C(Nc1ccon1)c1sc2cc(F)ccc2c1Cl,22.4µM*,2.51µM*,3.16µM*,?,0.9%,?
NC(=O)c1sc2nc3c(c(-c4ccc(Cl)cc4)c2c1N)CCCC3,25.7%,-2.6%,-3.6%,3.4%,-3.7%,-33.9%
CC1CCc2sc(C(=O)N/N=C/c3ccc(O)cc3)cc2C1 (stereo not given),.,-1.0%,0.4%,2.13µM*,.,15.3%
CC(C)(C)C(=O)OCc1nc(-c2ccc(Cl)cc2)cs1,.,4.47µM*,3.55µM*,1.2µM*,.,?
CC(=O)Cn1cnc2c(cnn2-c2ccc(C)c(C)c2)c1=O,.,1.58µM*,3.16µM*,23.9µM*,.,?
O=C(NCCCN1CCOCC1)c1sc2cc([N+](=O)[O-])ccc2c1Cl,1.7%,-6.1%,-0.4%,?,4.4%,-3.3%
COc1ccc(-c2csc(NC(=O)CN3C(=O)C4CCCCC4C3=O)n2)c(OC)c1 (stereo not given),.,-4.8%,5.2%,?,.,0.5%
CC(C)C(=O)C(C)(C)CCc1ccccn1,-7.0%[9.22 µM],.,.,.,-0.3%[7.66 µM],.
Nc1c(C(=O)N2CCCCC2)sc2nc3c(cc12)CCCC3,.,2.82µM*,2.51µM*,6.75µM*,.,6.51µM*
COc1ccc(OCC(=O)Nc2ccc(-c3nc4cc(C)c(C)cc4o3)cc2)cc1,0.562µM*,.,.,.,.,.
Brc1ccc(-c2cnc(-c3cccs3)o2)cc1,?,3.98µM*,?,5.36µM*,-3.4%,?
N/C(=N\OC(=O)c1cccc([N+](=O)[O-])c1)c1cccnc1,-2.8%,4.5%,-1.9%,?,0.2%,8.6%
COc1cc(C(=O)O/N=C(\N)c2ccccn2)cc(OC)c1OC,.,27.6%,23.1%,-18.7%,.,?
Cc1cccc(C(=O)Nc2sc3c(c2C(=O)O)CCC3)c1,.,25.6%,?,16.9µM*,.,5.9%
CCOC(=O)c1oc2nc3c(cc2c1N)CCCC3,.,1.41µM*,1.41µM*,5.36µM*,.,?
SMILES,SMN2 splice enh,Rab9 promoter act,NPC1 promoter act,FLuc modulator,Luc counter,ELG1 genotoxic
CCOC(=O)c1c(C)[nH]c(C(=O)COC(=O)CNC(=O)C2CCCCC2)c1C,?,7.1%,-0.9%,3.01µM*,1.7%,4.3%
O=C(N/N=C/c1ccc(O)c(O)c1)c1cc(-c2ccccc2)nc2ccccc12,.,0.4%,-7.7%,15.1µM*,.,2.7%
O=C(Nc1ccc(F)cc1F)c1csc(-c2ccncc2)n1,8.7%,11.2%,14.5%,?,3.5%,8.8%
Cc1ccccc1OCC(=O)N/N=C/c1sc(=O)n(Cc2cccc(C(=O)O)c2)c1Cl,.,-0.4%,-3.1%,-10.1%,.,-1.3%
O=C(Nc1nc2ccccc2s1)C1CCCO1 (stereo not given),12.6µM*,?,1.12µM*,15.1µM*,-2.4%,5.8µM*
Fc1ccc(-c2nc(-c3cccs3)[nH]c2-c2ccc(F)cc2)cc1,-32.7%,-1.2%,0.8%,-4.6%,-0.1%,-5.1%
COC(=O)[C@@]1(Cc2ccccc2)C=C[C@@H](C)N1C(=O)c1ccccc1,-39.7%,.,.,.,-6.8%,.
CCCCN1CCc2c([nH]c3ccccc23)C1=O,?,2.51µM*,?,-2.8%[2.3 µM],-2.2%,?
CCCOc1ccc(CN(C(=O)c2nc(SC(C)C)ncc2Cl)C2CCS(=O)(=O)C2)cc1 (stereo not given),0.4%,.,.,4.8%,.,.
Nc1nnc(-c2ccc(Cl)cc2Cl)s1,.,?,25.3%,12µM*,0.8%,?
CC1CCN(c2nn3c(=O)c(C(=O)NC(C)C)cnc3s2)CC1,.,.,.,-2.3%,.,.
Oc1ccc(/C=N/NC(=S)N2CCOCC2)cc1,-45.5%,28.2%,26.3%,7.57µM*,?,9.4%
Cc1occc1C(=O)Nc1ccc(Br)cc1F,19.4%,3.16µM*,?,21.3µM*,-12.0%,?
Cc1cccc(NC(=O)c2c(NC(=O)c3ccccc3)sc3c2CCC3)c1,-9.1%,.,.,?,.,.
COc1ccc(NC(=O)c2ccc(NC(=O)c3ccco3)cc2)c(OC)c1,.,12.8%,-1.9%,-3.1%,.,-4.8%
CCOC(=O)c1ccc(N/C=C2/CCCC(C)C2=O)cc1 (stereo not given),?,2.51µM*,3.16µM*,5.36µM*,-11.6%,4.11µM*
Cc1nc2nc(Cc3ccccc3)[nH]n2c(=O)c1Cc1ccccc1,-7.8%,-4.0%,-1.8%,-1.0%,1.1%,0.8%
Cc1ccc(-c2nc(CNC(=O)Nc3ccccc3)c(C)o2)cc1,.,.,.,-4.6%,.,.
COC(=O)NC(c1ccccc1)c1c[nH]c2ccc(OC)cc12 (stereo not given),-2.0%,.,.,.,-0.1%,.
O=C(c1cccc(Cl)c1)N(Cc1cccc(F)c1)C1CCS(=O)(=O)C1 (stereo not given),3.3%,.,.,-2.5%,.,.
Cc1nn(C)c2c1c(-c1ccccc1)cc(=O)n2Cc1ccc(Cl)cc1,.,.,.,-4.0%,.,.
Cc1ccc(-n2nnnc2SCC(=O)NC(=O)Nc2ccc3c(c2)OCCO3)cc1,19.1%,?,27.9%,21.3µM*,1.8%,14.9%
Cc1ccc(OCc2cnc(Cl)s2)c(C)c1,-0.1%,-0.1%,3.9%,10.7µM*,-1.0%,19.2%
O=C(Nc1cc2c3c(c1)CC(=O)N3CCC2)c1ccc(Cl)cc1,.,-4.0%,12.6%,15.1µM*,.,?
CCc1ccc(-n2nc(C)c3c(C)cc(=O)n(CC(=O)N4CCCc5ccccc54)c32)cc1,.,.,.,-2.1%,.,.
O=C(CSc1nnc(-c2ccccc2F)o1)NC1CC1,.,.,.,.,.,10.2%
O=C(NCCc1cccs1)c1ccc(Cl)c(Cl)c1,.,2.24µM*,3.16µM*,10.7µM*,-1.2%,?

# Source: PubChem BioAssay (National Center for Advancing Translational Sciences (NCATS))
